± gives the standard deviation of the averaged measurements.
Key:
DLD1 [1] = assay: cell viability (CellTiter-Glo) relative to plate median (fraction of plate median); higher = more viable cells; details: 5 µM; treatment time 24 h; reporter: 7TFP
Summary of the method: (§1)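 After seeding in 384-well plates, colorectal cancer cell lines carrying stable lentiviral TCF/Wnt firefly luciferase reporters (7TFP or TCF4/Wnt) were left 24 h. Library compounds were then added at a final 5 µM for 24 h. A Tecan F500 reader measured firefly luciferase or CellTiterGlo luminescence on parallel plates, with each well normalised to the plate median by webcellHTS2 (additive, no log transformation), and two independent replicates averaged.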

HCT116 = assay: as above; details: 5 µM; treatment time 24 h; reporter: TCF4/Wnt
Summary of the method: as §1

SW480 [2] = assay: as above; details: 5 µM; treatment time 24 h; reporter: 7TFP
Summary of the method: as §1

DLD1 [3] = assay: TCF/Wnt firefly luciferase reporter signal relative to plate median (fraction of plate median); higher = higher Wnt reporter signal; details: 5 µM; treatment time 24 h; reporter: 7TFP
Summary of the method: as §1

SW480 [4] = assay: as above; details: 5 µM; treatment time 24 h; reporter: 7TFP
Summary of the method: as §1

SMILES | cell viability (DLD1 [1]) | cell viability (HCT116) | cell viability (SW480 [2]) | TCF/Wnt firefly luciferase reporter signal (DLD1 [3]) | TCF/Wnt firefly luciferase reporter signal (SW480 [4])
CC[C@@H](C)C(=O)O[C@H]1[C@H](O)[C@H]2[C@@H](CN3C[C@@H](C)CC[C@H]3[C@@]2(C)O)[C@@H]2C[C@]34O[C@]5(O)[C@@H](OC(=O)[C@](C)(O)[C@@H](C)O)CC[C@@]3(C)[C@@H]5[C@@H](OC(C)=O)[C@@H](OC(C)=O)[C@H]4[C@@]21O (stereo in doubt) | 1.03 ± 0.035 | 1.17 ± 0.085 | 1.08 ± 0.028 | 1.18 ± 0.092 | 1.08 ± 0.071
CCCCCCCCC(=O)NCc1ccc(O)c(OC)c1 | 1.04 ± 0.064 | 0.972 ± 0.025 | 0.981 ± 0.056 | 0.792 ± 0.14 | 0.822 ± 0.061
CNC(C)[C@H](O)c1ccccc1 (stereo not given in full) | 0.976 ± 0.063 | 0.917 ± 0.0099 | 1.02 ± 0.03 | 0.978 ± 0.2 | 1 ± 0.095
CCCCC[C@H](O)c1c(O)cc2c(c1O)C(=O)c1c(O)cc(O)cc1C2=O [Averantin] | 1.02 ± 0.035 | 1.075 ± 0.0071 | 0.9935 ± 0.00071 | 1 ± 0.11 | 0.939 ± 0.14
C=CCc1ccc(OC)cc1 | 1.06 ± 0.092 | 1 ± 0.025 | 1.03 ± 0.035 | 1.2 ± 0.11 | 1.025 ± 0.0071
CC(CCc1ccccc1)NC(C)C(O)c1ccc(O)cc1 (stereo not given) | 0.942 ± 0.064 | 0.904 ± 0.061 | 0.902 | 1.2 ± 0.11 | 1.12 ± 0.014
CC[C@H]1[C@@H]2C[C@H]3[C@@H]4N(C)c5ccccc5[C@]45C[C@@H]([C@@H]2[C@H]5O)N3[C@@H]1O | 0.898 ± 0.03 | 0.899 ± 0.1 | 0.95 ± 0.023 | 0.942 ± 0.0085 | 1.05 ± 0.05
CN1[C@H]2C[C@H](OC(=O)[C@H](CO)c3ccccc3)C[C@@H]1[C@@H](O)C2 | 0.934 ± 0.033 | 1 ± 0.039 | 0.957 ± 0.03 | 0.924 ± 0.025 | 0.94 ± 0.073
CN[C@@H]1[C@@H](O)[C@@H](O[C@@H]2[C@@H](O)[C@H](O[C@H]3O[C@H]([C@@H](C)O)[C@@H](O)[C@H](O)[C@H]3N)[C@@H](N)C[C@H]2N)OC[C@]1(C)O | 1.075 ± 0.0071 | 1.04 ± 0.035 | 1.08 ± 0.071 | 0.964 ± 0.12 | 1.08 ± 0.085
C/C=C\C(=O)O[C@@H]1C[C@H]2O[C@@H]3C=C(C)C(=O)C[C@]3(C)[C@]1(C)[C@]21CO1 [Trichothecin] | 0.922 ± 0.018 | 0.807 ± 0.025 | 0.945 ± 0.023 | 0.733 ± 0.1 | 0.832 ± 0.067
C/C=C/c1ccc2c(c1)OCO2 | 0.951 ± 0.13 | 0.998 ± 0.059 | 0.986 ± 0.049 | 1.04 ± 0.17 | 1.05 ± 0.1
OC1CCCCC1N1CCC(c2ccccc2)CC1 (stereo not given) | 0.98 ± 0.0042 | 0.922 ± 0.069 | 1.04 ± 0.021 | 0.867 ± 0.1 | 0.92 ± 0.022
CCCC(C)C1(CC)C(=O)NC(=O)NC1=O (stereo not given) | 1 ± 0.079 | 0.981 ± 0.02 | 0.978 ± 0.0014 | 0.948 ± 0.018 | 0.933 ± 0.11
CC(=O)O[C@@H]1C[C@@]2(C)[C@H](c3ccoc3)C[C@H]3O[C@]32[C@]2(C)C(=O)C(O)=C3C(C)(C)C(=O)C=C[C@]3(C)[C@@H]12 | 0.901 ± 0.044 | 0.824 ± 0.14 | 1.09 ± 0.12 | 0.888 ± 0.03 | 0.831 ± 0.19
CC(C)CCCC1(C)C=Cc2c(O)c3c(c(CCC(C)C)c2O1)OC12C(CC4CC1C(C)(C)OC2(CCC(C)C(=O)O)C4O)C3=O (stereo not given) | 1.08 ± 0.042 | 0.997 ± 0.0042 | 1.07 ± 0.092 | 1.06 ± 0.014 | 1.06 ± 0.092
NCCCNCCSP(=O)(O)O | 1.02 ± 0.14 | 1.08 ± 0.071 | 1.06 ± 0.021 | 1.1 ± 0.028 | 1.05 ± 0.035
NC(=O)C[S+]([O-])C(c1ccccc1)c1ccccc1 (stereo not given) | 0.952 ± 0.12 | 1.1 ± 0.05 | 1.02 ± 0.014 | 1.08 ± 0.064 | 1.02 ± 0.014
COc1ccc2c(c1O)-c1c(OC)c(OC)cc3c1[C@H](C2)N(C)CC3 | 0.993 ± 0.067 | 1.055 ± 0.0071 | 1 ± 0.035 | 0.885 ± 0.089 | 0.926 ± 0.012
CC(NC(C)(C)C)C(=O)c1cccc(Cl)c1 (stereo not given) | 1.02 ± 0.037 | 1.02 ± 0.021 | 1.02 ± 0.021 | 1.11 ± 0.057 | 1.02 ± 0.11
NCCc1cc(O)c(O)cc1O | 1.04 ± 0.065 | 1.03 ± 0.028 | 0.983 ± 0.025 | 1.13 ± 0.16 | 1.24 ± 0.021
O=C1NC(=O)C(=O)C(=O)N1 | 1.01 ± 0.057 | 0.935 ± 0.063 | 0.945 ± 0.014 | 0.829 ± 0.03 | 0.901 ± 0.064
CN(C)C(=O)Oc1cc(OC(=O)N(C)C)cc(C(O)CNC(C)(C)C)c1 (stereo not given) | 0.986 ± 0.021 | 1 ± 0.024 | 0.961 ± 0.044 | 0.911 ± 0.11 | 1.045 ± 0.0071
COC(=O)[C@]1(C)CC[C@]2(C)CC[C@]3(C)C4=CCc5c(cc(O)c(O)c5C)[C@]4(C)CC[C@@]3(C)[C@@H]2C1 | 0.9465 ± 0.0078 | 1.045 ± 0.0071 | 1.005 ± 0.0071 | 1.03 ± 0.054 | 1.11 ± 0.014
Cc1ncc(CNC(=O)N(CCCl)N=O)c(N)n1 | 1.02 ± 0.021 | 0.98 ± 0.0071 | 1.025 ± 0.0071 | 1.01 ± 0.03 | 0.987 ± 0.019
C=C(C)c1cc2cc(C(C)=O)c(O)cc2o1 | 1.14 ± 0.13 | 1.06 ± 0.071 | 1.07 ± 0.057 | 1.21 ± 0.29 | 1.12 ± 0.085
c1ccc2c(c1)[nH]c1cnccc12 | 0.956 ± 0.041 | 1.01 ± 0.021 | 0.9715 ± 0.005 | 0.892 ± 0.19 | 0.879 ± 0.065
COc1cc2c(cc1O)C[C@H]1c3c(cc(O)c(OC)c3-2)CCN1C | 1.02 ± 0.095 | 1.06 ± 0.086 | 1.12 ± 0.13 | 0.882 ± 0.033 | 1.01 ± 0.17

Source: the supplement of paper PMC6522484
